# Source: PubChem BioAssay
# Assay: reducers of endogenous Her2 protein level, primary screen, SKBR3 breast tumor cells, AlphaScreen, ATP viability (AID 461);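 further: percent of carrier control wells set as 100% viability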
# Conditions: 18-24 h, measured here: SKBR3 viability, ATP luminescence, at 10 µM
row,Compound,viability [%]
1,CN(Cc1cccs1)c1ncnc2sccc12,112
2,CCOC(=O)N1CCN(C(=O)CN(c2ccc(C)cc2)S(=O)(=O)c2c(C)noc2C)CC1,81.5
3,Cc1c2c(nc3nc4ccccc4n13)CC(C)(C)CC2=O,130
4,COc1ccccc1OC(=O)c1ccc2nsnc2c1,110
5,CCN(CCCNC(=O)c1cn(CC)c2ccc(S(=O)(=O)N(C)C)cc2c1=O)c1cccc(C)c1,98
6,O=C(O)C1CC(=O)N(c2ccc(OCc3ccccc3Cl)cc2)C1 (stereo not given),83
7,C=CCOc1ccc(C2C(C(=O)c3ccco3)=C(O)C(=O)N2Cc2cccnc2)cc1 (stereo not given),108
8,[N-]=[N+]=CC(=O)CC(c1ccccc1)N1C(=O)c2ccccc2C1=O (stereo not given),93.5
9,CCC1(c2ccc(F)cc2)NC(=O)N(CC(=O)c2ccc[nH]2)C1=O (stereo not given),110
10,c1csc(-c2nc3nc4ccccc4nc3n2Cc2ccc3c(c2)OCO3)c1,98.5
11,Cc1n[nH]c(C)c1S(=O)(=O)N1CCN(c2ccccn2)CC1,99.5
12,Cn1c(=O)c2c(nc(NCCc3ccccc3)n2CC(=O)NCCc2ccccc2)n(C)c1=O,91
13,Cc1cc(Br)ccc1NC(=O)CCN1C(=O)c2ccncc2C1=O,104
14,COc1ccccc1Oc1coc2c(CN3CCN(C)CC3)c(O)ccc2c1=O,102
15,O=C(Nc1ccccc1N1CCN(c2ccc(F)cc2)CC1)c1ccccc1,95
16,c1ccc(Cc2ccc(OCCn3cncn3)cc2)cc1,84
17,Cc1cccc(Nc2nc3c(c(=O)n(C)c(=O)n3C)n2Cc2ccccc2)c1,122
18,Cc1nn(C)c(C)c1CNC(=O)c1cc2n(n1)C(C(F)(F)F)CC(c1cccs1)N2 (stereo not given),89.5
19,COc1ccc(CNc2nc3nc(C)cc(C)n3n2)cc1OC,104
20,CCOC(=O)c1ccc(N2C(=O)C3CC=CCC3C2=O)cc1 (stereo not given),112

row,Compound,viability [%]
1,CC(C(=O)NCCCN1CCOCC1)n1cccc1C(=O)c1ccccc1 (stereo not given),90
2,Cc1nc(NC2=NCN(CC3CCCO3)CN2)nc2ccccc12 (stereo not given),98.5
3,COCCOC(=O)C1=C(N)OC2=C(C(=O)CC(C)(C)C2)C1c1cccnc1 (stereo not given),76
4,CC(C)(C)NCc1cc2ccccc2[nH]c1=O,90
5,COc1ccc(-c2noc(-c3cc(Cl)ccc3Cl)n2)cc1OC,122
6,CCC(=O)Nc1ccc(Cl)c(NC(=O)C(C)C)c1,97
7,COC(=O)c1cc2ccsc2n1CC(=O)Nc1cc(C)cc(C)c1,96.5
8,COc1ccc(-c2nnc(SCC#N)o2)cc1,104
9,Cc1nc(C)c(C(=O)C2=C(O)C(=O)N(CCN3CCOCC3)C2c2cccnc2)s1 (stereo not given),104
10,Cc1ccc(NC(=O)CCC(=O)OCC(F)(F)C(F)F)cc1,98
11,CN(C)c1ccc2c(c1)OC(N)=C(C#N)C2c1cccc(F)c1 (stereo not given),92
12,CCN1CCN(CCCNC(=O)C2c3ccccc3C(=O)N(C)C2c2ccc(OC)cc2)CC1 (stereo not given),102
13,Cc1oc(-c2ccc(Cl)cc2)nc1CS(=O)CC(=O)NCCCN(C)C1CCCCC1 (stereo not given),91.5
14,CC(C)CCN1CC(C(=O)NCc2ccccc2)CC1=O (stereo not given),88.5
15,CC1CCN(S(=O)(=O)c2ccc3[nH]cc(C(=O)NCCN4CCOCC4)c(=O)c3c2)CC1,108
16,Cc1ccc(S(=O)(=O)N(C)Cc2cc3ccccc3[nH]c2=O)cc1,114
17,CC(=O)N1CCN(c2ccc(S(=O)(=O)N3CCCCC3)cn2)CC1,97
18,CCOC(=O)c1cnc(-n2nc(C)cc2C)nc1Nc1cccc(C(C)=O)c1,87.5
19,Fc1ccc(NCc2nnc(SCc3nnc(-c4ccccc4)o3)n2CC2CCCO2)cc1 (stereo not given),96.5
20,O=C1Nc2ccccc2OC1CC(=O)N1CCCC1 (stereo not given),88.5
